A short description of assay [1]: P. berghei load reduction in hepatocytes – cell-based, HepG2, luciferase luminescence, HepG2 viability, primary screen (AID 624349; in the data active = parasite load remaining mostly below about 12%, no sharp cut-off; inactive = mostly above about 10%;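 note: 100% = mean of DMSO negative control wells on the same plate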). The following applies: P. berghei liver stage in HepG2, luciferase luminescence, concentration not given here; parasite load remaining: stronger effect = lower value; viability: measured here: HepG2 viability without parasites.
Assay [2] is described as follows: Wnt pathway potentiators raising nuclear beta-catenin – imaging, WNT3A-conditioned medium, mouse C2C12, NPC library, primary screen (AID 1117326; in the data active = nuclear beta-catenin stimulation mostly above about 4.2%, no sharp cut-off; inactive = mostly below about 10%). The following applies: stronger effect = higher value.
Assay [3] can be described thus: stimulators of insulin release from INS-1E, primary screen, cell-based, 5 mM glucose, NPC library (AID 1117329;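 active = compound raises insulin release from rat beta cells at 5 mM glucose, no numeric limit stated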). As to conditions: rat INS-1E insulin secretion, at 10 µM, stronger effect = higher value.
A short description of assay [4]: growth inhibition of GSK3B-pretreated HCT116 cells – cell-based, CellTiter-Glo, 0.2 to 20 µM (AID 1117336;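 active = compounds lowering colon cancer cell viability after pretreatment blocking the GSK3B kinase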). The following applies: HCT116 viability after GSK3B inhibitor, at 20 µM, stronger effect = higher value. In general terms: Cellular ATP, detected with luciferase, serves as a proxy for viable cell number.
Assay [5] in a line: inhibition of endothelial tube formation, primary screen, imaging, VEGF stimulated, CD31 staining, tube area, NPC library (AID 1117340;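 active = compound that reduces growth-factor-driven endothelial tube area in a mixed cell culture, no cutoff stated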). The following applies: VEGF-stimulated ADSC/ECFC co-culture, at 10 µM, stronger effect = higher value.
A short description of assay [6]: GLP1 release stimulators, primary, NCI-H716, NPC library (AID 1117341;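 active = compound raises GLP1 secretion from the human gut endocrine cells, with no numeric limit stated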). The following applies: NCI-H716 cells, at 10 µM, stronger effect = higher value.
Assay [7] is described as follows: HCT116 colon cancer cell growth inhibition, primary screen, CellTiter-Glo luminescence, NPC library (AID 1117342;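 active = compounds that lower survival of HCT116 colon cancer cells in the luminescence readout, no numeric limit stated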). The following applies: at 20 µM (top of the series).
Assay [8] is described as follows: reduced SW480 viability measured with CellTiter-Glo, NPC library, primary (AID 1117343;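 active = compounds that lower viability of the colon cancer cells in the luminescence readout, with no numeric limit stated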). As to conditions: CellTiter-Glo luminescence; at 20 µM (top of the series) unless noted.
Assay [9] is described as follows: NPC library primary testing for decreased DLD-1 cell viability via CellTiter-Glo (AID 1117346;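 active = compounds that lower survival of DLD-1 colon cancer cells in the luminescence readout, no cutoff given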). As to conditions: DLD-1 viability, CellTiter-Glo luminescence; at 20 µM (top of the series).
Assay [10] is described as follows: EMT-state selective cytotoxicity in co-culture – imaging, PC-3E GFP, TEM4-18 mCherry, primary screen (AID 1345086;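 active = compounds killing one labelled cell type while sparing the other, by normalised counts and ratio limits, not self-fluorescent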;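 for all read-outs here: cells exposed to compound for 72 h before imaging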;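 for red/green cell ratio (normalised): normalised mesenchymal count divided by normalised epithelial count so high means epithelial killing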). As to conditions: PC-3E GFP / TEM4-18 mCherry co-culture, imaging cell counts, at 1 µM; for red/green cell ratio (normalised): actives lie on both sides, counts scaled to control wells, 1 = unselective.
Assay [11] can be described thus: viability loss with induced miR-34 in A549 – imaging, A549 dox-inducible miR-34, nuclei and caspase counts, primary screen (AID 1347080). As to conditions: A549 miR-34 inducible, Hoechst nuclei count, 48 h.
The target of assay [12] is NAD(+) hydrolase SARM1 (Homo sapiens) (UniProt Q6SZW1). Nature of the assay: blocking NAD cleavage by SARM1 SAM-TIR – cell lysate, NAD-Glo luminescence (AID 1508614;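 active = compound whose remaining NAD level is above about 45 nM, limit read from the data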;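 note: higher remaining NAD means stronger inhibition of SARM1 NADase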). The following applies: SAM-TIR HEK293T lysate NADase, at 1 µM, stronger effect = higher value.
Chain of NAD(+) hydrolase SARM1 (Homo sapiens) (Q6SZW1 whole entry, looked up): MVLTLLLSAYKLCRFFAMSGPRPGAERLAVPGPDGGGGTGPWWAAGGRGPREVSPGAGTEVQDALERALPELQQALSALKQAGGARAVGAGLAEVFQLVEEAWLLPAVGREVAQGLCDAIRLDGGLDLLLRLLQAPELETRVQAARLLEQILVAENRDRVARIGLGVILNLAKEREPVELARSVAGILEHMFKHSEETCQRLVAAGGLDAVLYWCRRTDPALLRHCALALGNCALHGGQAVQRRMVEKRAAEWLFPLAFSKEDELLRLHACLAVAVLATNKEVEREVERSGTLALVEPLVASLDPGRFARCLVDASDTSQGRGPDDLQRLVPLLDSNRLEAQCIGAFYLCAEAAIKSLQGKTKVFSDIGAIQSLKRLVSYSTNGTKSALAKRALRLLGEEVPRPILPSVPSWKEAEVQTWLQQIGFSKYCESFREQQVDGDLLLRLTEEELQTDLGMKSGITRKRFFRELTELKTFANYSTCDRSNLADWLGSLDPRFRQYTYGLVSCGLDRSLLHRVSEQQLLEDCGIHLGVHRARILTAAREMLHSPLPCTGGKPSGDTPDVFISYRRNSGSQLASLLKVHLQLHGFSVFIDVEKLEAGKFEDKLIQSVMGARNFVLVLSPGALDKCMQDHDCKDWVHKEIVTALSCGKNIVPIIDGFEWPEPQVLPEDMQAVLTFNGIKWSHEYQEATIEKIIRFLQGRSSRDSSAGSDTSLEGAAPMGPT
The nature of assay [13]: compounds altering viability of human ES cells (AID 493140; call rule not given here;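 note: cells exposed to compounds for four days before counting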). The following applies: human embryonic stem cell survival screen; stronger effect = higher value.
The nature of assay [14]: MELAS cybrid and Rieske KO viability enhancers – cell-based, MELAS cybrids, Rieske KO mouse fibroblasts, CellTiter-Glo, primary screen (AID 1508586;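 active = mean z-score across replicates of 1.96 or higher in either the MELAS or the Rieske mutant cell line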;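 note: z relative to plate mean and SD of compound and empty wells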). The following applies: low glucose.
Where [15] appears, read: measured here: epithelial PC-3E GFP cell survival.
The mark [16] stands for this setting: measured here: mesenchymal TEM4-18 mCherry cell survival.
Setting [17] is: stronger effect = lower value, cell number ratio, induced over uninduced.
The mark [18] stands for this setting: measured here: relative caspase fold change +Dox/-Dox.
Where [19] appears, read: measured here: total cells with miR-34 induction, stronger effect = lower value.
The mark [20] stands for this setting: measured here: total cells without miR-34 induction.
Where [21] appears, read: MELAS cybrid survival, CellTiter-Glo 48 h, stronger effect = higher value.
Setting [22] is: Rieske KO mouse fibroblast survival, CellTiter-Glo 72 h.

By viability is commonly meant a read-out of living cells in per cent, often relative to untreated cells.

Molecules are shown by their SMILES. “And” between values parts separate entries of the source, which are not always exact repeats. Identical values can stand only once. The source made the active and inactive calls.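 Rule for the calls, unless noted: active = compounds whose cell count with miR-34 switched on is under 0.7 times the count with it off; inactive = the rest.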

`CCCCCCCCCCCCCCCCCCCCCCO`: the parasite load remaining in [1] is 85.5% (inactive). Also, the viability in [1] is 109%. For the same molecule, the nuclear beta-catenin stimulation in assay [2] (at 10 µM) was 3.4% (inactive); in assay [2] (stimulation, at 2 µM) it was 2.9%. In assay [3], the insulin secretion stimulation is -2.5% (inactive). In addition, the viability decrease in [4] is -7.2% (inactive). In addition, the tube area decrease in assay [5] was -8.1% (inactive). Further, the GLP1 secretion stimulation in [6] was 1.1% (inactive). The inhibition of viability in [7] is -36.7% (inactive). In addition, the viability decrease (inhibition) in [8] is 16.6% (inactive); in assay [9], 7.8% (inactive). Besides, in [10], the red/green cell ratio (normalised) is 1.1 (inactive). The figures for the normalised cell number in assay [10] (setting [15]) and in assay [10] (setting [16]) were 0.99 and 1.09, respectively. In addition, the results for the fold change in assay [11] (setting [17]) and in [11] (setting [18]) were 0.841 (inactive) and 5.17, respectively. Besides, the cell count in [11] (setting [19]) came out at 10500; in assay [11] (setting [20]), 12500. Also, the remaining NAD in assay [12] is 10 nM (inactive).
In the case of `Clc1ccc(Cn2c(CN3CCCC3)nc3ccccc32)cc1`, the survival in assay [13] is 21.8 (inactive). Moreover, in assay [1], the parasite load remaining is 30.7% (inactive) and 102% (inactive). In addition, in assay [1], the viability was 47.8% and 90.5%. Further, the nuclear beta-catenin stimulation is 3.1% (inactive) in assay [2] (at 10 µM) and 3% in assay [2] (stimulation, at 2 µM). For the same molecule, in assay [3], the insulin secretion stimulation is 4.9% (inactive). Also, the viability decrease in [4] was -123% (inactive). Besides, the tube area decrease in assay [5] was 14.2% (inactive). Also, in assay [6], the GLP1 secretion stimulation was 6.1% (inactive). Besides, the inhibition of viability in assay [7] is 34% (inactive). Moreover, the viability decrease (inhibition) in assay [8] is 61.5% (active); in [9], 19.7% (inactive). Further, in assay [10], the red/green cell ratio (normalised) was 0.77 (inactive). Further, the figures for the normalised cell number in assay [10] (setting [15]) and in [10] (setting [16]) were 1.28 and 0.98, respectively. The fold change in assay [11] (setting [17]) was 1.11 (inactive) and 0.92 (inactive); in [11] (setting [18]), 2.1 and 1.3. Moreover, the cell count in assay [11] (setting [19]) is 5510 and 8130; in assay [11] (setting [20]), 4960 and 8840. Also, the z-score in assay [14] (setting [21]) is 0.821 (inactive); in assay [14] (setting [22]), 0.481. Moreover, the remaining NAD in [12] is 10 nM (inactive).
As to `CNCCCC1c2ccccc2C=Cc2ccccc21`, in assay [13], the survival is 0.667 (inactive). Besides, in assay [1], the parasite load remaining is 64.9% (inactive) and 67.7% (inactive). The viability in [1] was 77.6% and 100%. Also, the nuclear beta-catenin stimulation in assay [2] (at 10 µM) was 2% (inactive); in [2] (stimulation, at 2 µM) it was 0.5%. For the same molecule, the insulin secretion stimulation in [3] is 1.7% (inactive). The viability decrease in assay [4] was -46.9% (inactive). Also, in [5], the tube area decrease was 40.6% (active). Besides, the GLP1 secretion stimulation in assay [6] was 6.8% (inactive). The inhibition of viability in [7] was 39.3% (inactive). Moreover, the viability decrease (inhibition) in assay [8] was 87.8% (active); in assay [9], 30.3% (inactive). In addition, the red/green cell ratio (normalised) in assay [10] is 1.06 (inactive). Moreover, the normalised cell number in assay [10] (setting [15]) was 0.98; in [10] (setting [16]), 1.04. For the same molecule, the fold change in assay [11] (setting [17]) was 1.12 (inactive) and 0.946 (inactive) and 0.93 (inactive); in assay [11] (setting [18]), 1.27 and 1.04 and 5.53. In addition, the cell count in assay [11] (setting [19]) was 6500 and 6350 and 11800; in assay [11] (setting [20]) it was 5820 and 6720 and 12700. Moreover, the figures for the z-score in assay [14] (setting [21]) and in [14] (setting [22]) were -0.141 (inactive) and -0.441, respectively. Moreover, the remaining NAD in assay [12] is 10 nM (inactive).
As to `CC[N+](CC)(CC(=O)Nc1c(C)cccc1C)Cc1ccccc1`, the parasite load remaining in [1] was 117% (inactive) and 51.1% (inactive). In addition, in assay [1], the viability was 146% and 98%. The nuclear beta-catenin stimulation is -0.3% (inactive) in assay [2] (at 10 µM) and 6.8% in assay [2] (stimulation, at 2 µM). Besides, the insulin secretion stimulation in assay [3] was -0.4% (inactive). Besides, the viability decrease in assay [4] was -6.6% (inactive). In addition, the tube area decrease in assay [5] was -5.6% (inactive). In addition, the GLP1 secretion stimulation in assay [6] was 1.3% (inactive). Also, the inhibition of viability in assay [7] is -21.2% (inactive). For the same molecule, the viability decrease (inhibition) in assay [8] is 14.9% (inactive); in assay [9], -2.15% (inactive). Further, the red/green cell ratio (normalised) in assay [10] is 1.59 (inactive). Besides, the figures for the normalised cell number in assay [10] (setting [15]) and in [10] (setting [16]) were 1.01 and 1.61, respectively. Further, the fold change in assay [11] (setting [17]) is 0.914 (inactive) and 0.932 (inactive); in assay [11] (setting [18]), 0.77 and 5.58. The cell count in assay [11] (setting [19]) is 8020 and 13200; in assay [11] (setting [20]), 8770 and 14200. For the same molecule, the z-score is -0.589 (inactive) in [14] (setting [21]) and -0.906 in assay [14] (setting [22]). In assay [12], the remaining NAD is 10 nM (inactive).

The record behind these values is PubChem BioAssay.
